Assay results taken from the supplement of paper PMC11732987, “Enantioselective OTUD7B fragment discovery through chemoproteomics screening and high-throughput optimisation” (Communications Chemistry, 2025).

Experiments:
Assay in all cases: log2 ratio of Biotin-Ahx-Ub-VS probe labelling (fragment/DMSO); higher = less target engagement (more negative = stronger competition), active = hit call of the paper (q ≤ 0.05, log2 ratio ≤ -1)
Conditions in all cases: compound concentration: 200 uM; treatment time: 3 h
USP19 = biological target: T1, USP19 (UniProt O94966)
T1 sequence (whole entry): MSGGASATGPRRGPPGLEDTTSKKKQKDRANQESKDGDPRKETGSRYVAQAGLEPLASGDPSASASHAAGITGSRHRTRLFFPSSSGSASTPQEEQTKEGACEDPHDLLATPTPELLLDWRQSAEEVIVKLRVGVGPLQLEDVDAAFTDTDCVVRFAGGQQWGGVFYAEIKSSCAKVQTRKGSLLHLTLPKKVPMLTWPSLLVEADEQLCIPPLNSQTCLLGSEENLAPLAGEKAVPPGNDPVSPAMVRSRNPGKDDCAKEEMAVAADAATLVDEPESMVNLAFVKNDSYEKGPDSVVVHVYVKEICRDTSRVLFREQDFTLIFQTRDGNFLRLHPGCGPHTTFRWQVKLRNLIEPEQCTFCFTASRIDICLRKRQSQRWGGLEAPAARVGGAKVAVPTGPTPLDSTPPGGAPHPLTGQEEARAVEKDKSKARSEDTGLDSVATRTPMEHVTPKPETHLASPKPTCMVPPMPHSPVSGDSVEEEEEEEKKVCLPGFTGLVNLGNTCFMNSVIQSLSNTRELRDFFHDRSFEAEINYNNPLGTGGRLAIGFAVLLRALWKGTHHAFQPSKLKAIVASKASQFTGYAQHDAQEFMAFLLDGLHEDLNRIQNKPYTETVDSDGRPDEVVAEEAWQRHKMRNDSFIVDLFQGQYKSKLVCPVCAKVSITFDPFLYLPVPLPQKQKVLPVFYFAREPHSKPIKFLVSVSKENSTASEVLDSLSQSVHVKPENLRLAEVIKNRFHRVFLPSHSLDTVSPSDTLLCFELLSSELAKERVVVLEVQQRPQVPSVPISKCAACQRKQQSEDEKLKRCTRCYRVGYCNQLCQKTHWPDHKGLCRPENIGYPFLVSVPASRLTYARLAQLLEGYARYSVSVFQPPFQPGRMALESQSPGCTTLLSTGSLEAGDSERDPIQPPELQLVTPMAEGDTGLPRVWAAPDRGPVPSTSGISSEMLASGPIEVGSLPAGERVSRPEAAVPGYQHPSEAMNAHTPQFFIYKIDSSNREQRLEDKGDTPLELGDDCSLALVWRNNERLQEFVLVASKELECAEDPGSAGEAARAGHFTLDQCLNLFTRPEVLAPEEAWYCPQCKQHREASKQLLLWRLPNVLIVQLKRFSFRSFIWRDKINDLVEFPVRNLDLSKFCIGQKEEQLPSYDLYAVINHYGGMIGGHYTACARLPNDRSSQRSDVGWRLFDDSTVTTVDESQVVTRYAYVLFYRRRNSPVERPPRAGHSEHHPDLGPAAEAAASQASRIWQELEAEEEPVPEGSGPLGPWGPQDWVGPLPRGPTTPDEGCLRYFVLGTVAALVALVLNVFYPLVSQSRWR
How it was run: (§1)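 Global-median-normalised Spectronaut label-free quantities were compared by unpaired t-test, and values are average log2 ratios of fragment over vehicle. Only proteins with ≥2 unique peptides were used. HEK293T lysate (495 µg per sample) was treated in triplicate with fragment at 200 µM or vehicle for 3 h and then with Biotin-Ahx-Ub-VS at 0.5 µM final for 1 h. Labelled DUBs were then NeutrAvidin-enriched, digested with LysC and trypsin, and run by diaPASEF LC-MS/MS.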

USP24 = USP24 (UniProt Q9UPU5)
How it was run: as §1

USP25 = biological target: T2, USP25 (UniProt Q9UHP3)
T2 sequence (whole entry): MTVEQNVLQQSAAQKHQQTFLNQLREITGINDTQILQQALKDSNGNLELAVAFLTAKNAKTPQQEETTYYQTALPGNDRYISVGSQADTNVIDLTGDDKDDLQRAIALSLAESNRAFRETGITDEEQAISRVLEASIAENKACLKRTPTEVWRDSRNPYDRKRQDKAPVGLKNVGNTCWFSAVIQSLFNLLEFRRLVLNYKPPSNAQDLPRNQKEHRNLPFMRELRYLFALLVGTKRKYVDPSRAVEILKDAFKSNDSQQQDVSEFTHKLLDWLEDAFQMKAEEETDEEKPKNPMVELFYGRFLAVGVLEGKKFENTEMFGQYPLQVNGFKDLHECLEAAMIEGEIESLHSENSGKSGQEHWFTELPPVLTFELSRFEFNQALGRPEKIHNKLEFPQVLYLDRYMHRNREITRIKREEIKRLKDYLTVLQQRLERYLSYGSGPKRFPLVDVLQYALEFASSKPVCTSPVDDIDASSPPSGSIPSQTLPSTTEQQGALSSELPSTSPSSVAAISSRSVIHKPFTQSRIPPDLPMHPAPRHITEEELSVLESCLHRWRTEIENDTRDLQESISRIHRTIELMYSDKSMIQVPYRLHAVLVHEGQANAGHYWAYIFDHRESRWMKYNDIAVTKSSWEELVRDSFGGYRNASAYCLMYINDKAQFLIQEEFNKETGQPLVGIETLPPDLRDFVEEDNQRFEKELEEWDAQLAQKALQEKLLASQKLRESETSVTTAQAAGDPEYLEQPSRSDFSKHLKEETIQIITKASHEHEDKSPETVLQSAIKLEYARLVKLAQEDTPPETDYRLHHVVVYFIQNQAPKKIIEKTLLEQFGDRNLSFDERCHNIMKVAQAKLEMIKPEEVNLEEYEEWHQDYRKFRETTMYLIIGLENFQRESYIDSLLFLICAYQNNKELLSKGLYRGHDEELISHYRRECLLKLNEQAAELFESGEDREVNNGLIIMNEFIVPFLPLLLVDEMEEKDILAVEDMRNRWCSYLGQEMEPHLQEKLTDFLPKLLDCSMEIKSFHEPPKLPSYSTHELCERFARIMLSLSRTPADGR
How it was run: as §1

USP28 = biological target: T3, USP28 (UniProt Q96RU2)
T3 sequence (whole entry): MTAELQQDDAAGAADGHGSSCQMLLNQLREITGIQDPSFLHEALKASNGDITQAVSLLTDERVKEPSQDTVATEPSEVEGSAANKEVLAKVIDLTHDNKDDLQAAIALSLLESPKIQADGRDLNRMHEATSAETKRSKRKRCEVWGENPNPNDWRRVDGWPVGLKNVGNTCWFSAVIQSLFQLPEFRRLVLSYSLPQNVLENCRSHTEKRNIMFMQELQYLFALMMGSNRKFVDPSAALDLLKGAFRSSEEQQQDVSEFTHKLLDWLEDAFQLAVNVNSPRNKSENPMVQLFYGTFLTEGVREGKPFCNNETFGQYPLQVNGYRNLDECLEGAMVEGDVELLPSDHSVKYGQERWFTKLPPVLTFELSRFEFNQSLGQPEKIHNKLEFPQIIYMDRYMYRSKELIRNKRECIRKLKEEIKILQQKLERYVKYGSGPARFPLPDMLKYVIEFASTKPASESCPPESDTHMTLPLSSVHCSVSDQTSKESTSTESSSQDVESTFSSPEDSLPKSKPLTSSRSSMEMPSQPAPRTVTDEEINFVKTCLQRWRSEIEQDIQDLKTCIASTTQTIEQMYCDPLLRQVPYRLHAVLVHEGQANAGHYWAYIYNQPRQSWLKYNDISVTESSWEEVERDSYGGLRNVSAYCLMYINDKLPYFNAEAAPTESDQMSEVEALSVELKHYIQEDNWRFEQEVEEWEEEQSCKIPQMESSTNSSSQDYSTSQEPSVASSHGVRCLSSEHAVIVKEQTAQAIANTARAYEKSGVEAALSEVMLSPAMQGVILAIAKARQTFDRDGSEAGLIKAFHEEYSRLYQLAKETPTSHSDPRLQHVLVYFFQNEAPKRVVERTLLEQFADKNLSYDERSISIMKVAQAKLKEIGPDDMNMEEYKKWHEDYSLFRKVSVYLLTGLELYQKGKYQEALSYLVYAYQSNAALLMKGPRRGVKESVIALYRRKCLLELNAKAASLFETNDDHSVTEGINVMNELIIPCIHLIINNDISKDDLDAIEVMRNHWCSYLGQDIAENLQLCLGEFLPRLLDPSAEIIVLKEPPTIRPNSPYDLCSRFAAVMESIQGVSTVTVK
How it was run: as §1

Measured: log2 ratio of Biotin-Ahx-Ub-VS probe labelling

Chain of USP24 (Q9UPU5 whole entry): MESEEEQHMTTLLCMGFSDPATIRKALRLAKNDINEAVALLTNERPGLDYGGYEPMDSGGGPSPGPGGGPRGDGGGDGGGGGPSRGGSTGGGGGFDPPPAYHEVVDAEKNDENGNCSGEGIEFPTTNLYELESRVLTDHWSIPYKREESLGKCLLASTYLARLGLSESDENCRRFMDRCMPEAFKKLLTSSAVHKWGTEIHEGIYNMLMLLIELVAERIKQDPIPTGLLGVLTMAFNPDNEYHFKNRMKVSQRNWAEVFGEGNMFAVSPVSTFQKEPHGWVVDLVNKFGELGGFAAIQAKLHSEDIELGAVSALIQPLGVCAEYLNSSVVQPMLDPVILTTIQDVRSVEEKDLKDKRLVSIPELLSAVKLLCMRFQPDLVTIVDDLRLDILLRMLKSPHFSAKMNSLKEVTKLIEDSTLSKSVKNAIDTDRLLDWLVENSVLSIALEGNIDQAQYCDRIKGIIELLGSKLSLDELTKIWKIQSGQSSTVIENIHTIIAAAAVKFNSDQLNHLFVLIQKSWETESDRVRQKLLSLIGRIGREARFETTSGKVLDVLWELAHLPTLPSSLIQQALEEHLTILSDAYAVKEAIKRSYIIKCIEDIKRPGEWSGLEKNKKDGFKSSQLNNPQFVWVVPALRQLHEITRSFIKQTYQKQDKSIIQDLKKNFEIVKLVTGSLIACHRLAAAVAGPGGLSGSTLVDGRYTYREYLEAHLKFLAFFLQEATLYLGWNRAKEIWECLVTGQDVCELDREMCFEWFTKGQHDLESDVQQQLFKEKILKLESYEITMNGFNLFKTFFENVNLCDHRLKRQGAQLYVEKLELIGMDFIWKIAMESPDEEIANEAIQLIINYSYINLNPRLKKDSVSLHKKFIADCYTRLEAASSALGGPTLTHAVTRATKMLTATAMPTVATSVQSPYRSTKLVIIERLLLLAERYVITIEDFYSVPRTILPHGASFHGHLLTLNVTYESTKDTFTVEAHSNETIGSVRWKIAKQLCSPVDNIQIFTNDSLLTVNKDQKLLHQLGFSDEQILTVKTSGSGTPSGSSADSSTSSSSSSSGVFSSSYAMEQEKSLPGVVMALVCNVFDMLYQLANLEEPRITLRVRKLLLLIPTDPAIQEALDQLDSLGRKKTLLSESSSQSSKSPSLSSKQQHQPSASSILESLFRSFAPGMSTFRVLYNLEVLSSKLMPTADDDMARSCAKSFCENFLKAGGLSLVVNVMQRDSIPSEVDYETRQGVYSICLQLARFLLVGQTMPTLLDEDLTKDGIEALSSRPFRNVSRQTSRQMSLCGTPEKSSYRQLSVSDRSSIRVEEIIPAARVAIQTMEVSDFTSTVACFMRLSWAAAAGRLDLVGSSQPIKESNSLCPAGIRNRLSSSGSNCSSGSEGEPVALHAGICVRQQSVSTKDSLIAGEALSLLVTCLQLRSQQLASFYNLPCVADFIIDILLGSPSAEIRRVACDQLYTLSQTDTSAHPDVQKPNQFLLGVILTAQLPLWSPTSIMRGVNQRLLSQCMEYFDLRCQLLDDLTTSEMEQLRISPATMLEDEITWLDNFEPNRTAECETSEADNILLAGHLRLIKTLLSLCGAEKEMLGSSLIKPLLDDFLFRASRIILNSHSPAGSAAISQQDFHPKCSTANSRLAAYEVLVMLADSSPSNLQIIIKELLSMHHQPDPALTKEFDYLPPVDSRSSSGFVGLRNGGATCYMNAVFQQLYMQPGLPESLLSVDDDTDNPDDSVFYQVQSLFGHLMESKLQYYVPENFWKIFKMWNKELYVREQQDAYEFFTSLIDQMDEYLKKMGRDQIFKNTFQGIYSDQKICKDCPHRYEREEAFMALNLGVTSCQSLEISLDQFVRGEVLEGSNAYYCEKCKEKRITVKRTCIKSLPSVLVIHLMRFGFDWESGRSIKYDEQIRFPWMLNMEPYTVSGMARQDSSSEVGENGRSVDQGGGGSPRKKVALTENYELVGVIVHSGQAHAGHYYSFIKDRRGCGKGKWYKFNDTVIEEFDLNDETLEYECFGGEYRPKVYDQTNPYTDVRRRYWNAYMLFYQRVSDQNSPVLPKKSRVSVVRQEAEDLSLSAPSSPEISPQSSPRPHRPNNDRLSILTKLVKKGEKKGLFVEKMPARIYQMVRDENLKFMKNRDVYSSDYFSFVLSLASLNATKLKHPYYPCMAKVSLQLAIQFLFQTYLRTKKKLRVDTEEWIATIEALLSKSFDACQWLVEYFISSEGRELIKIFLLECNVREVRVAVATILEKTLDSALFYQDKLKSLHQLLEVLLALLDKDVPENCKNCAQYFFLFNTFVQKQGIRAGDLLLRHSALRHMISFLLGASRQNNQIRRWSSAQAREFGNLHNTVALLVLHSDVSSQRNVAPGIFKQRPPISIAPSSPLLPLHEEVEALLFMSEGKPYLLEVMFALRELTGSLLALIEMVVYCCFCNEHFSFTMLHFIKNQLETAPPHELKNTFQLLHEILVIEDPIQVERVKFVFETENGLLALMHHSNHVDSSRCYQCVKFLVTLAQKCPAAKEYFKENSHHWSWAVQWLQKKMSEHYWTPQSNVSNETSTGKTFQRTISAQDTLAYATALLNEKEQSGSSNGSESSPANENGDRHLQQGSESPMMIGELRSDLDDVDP

Cl.O=C(CCl)NCc1ccnc(Oc2ccccc2F)c1
inactive: USP19 -0.111 | USP24 -0.349 | USP25 -0.678 | USP28 -0.558
